Sampled rows, rich in hits. Any-hit rate of the full collection: about 2.4%.
C8 TRAIL sens = sensitizes caspase-8 expressing cells to TRAIL. NB7+C8 cells + TRAIL, ATPlite viability luminescence. inhibition (viability loss, TRAIL sensitization), % at 10 µM. 1% of 360,000 active. AID 624354;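 active = compounds causing at least 50% loss of cell viability in the single-dose screen, relative to plate controls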
HSF1 inhib = HSF1 inhibition | NIH3T3-HGL HSE-luciferase, MG132-induced, luminescence 8 h; stronger effect = lower value | activity change, negative = inhibition, % at 7.5 µM (by protocol) | 0.77% of 300,000 active;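 active = more than half of replicate wells show activity change below -50%, luminescence cut by over half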;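 also: luciferase reports HSF-1 transcriptional activity via heat shock element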
HSP90 refold inh = HSP90 refolding inhibition in rabbit reticulocyte lysate; luciferase refolding luminescence, 3 h; inhibition, % at 5.6 µM; 0.91% of 290,000 active; AID 1789;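 active = inhibition above the screen-wide mean plus 3 SD, computed separately per campaign, cut at about 16% in these data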;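 also: inhibitors lower the luminescence because luciferase stays unfolded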
STAT3 blocker = inhibitors of IL-6 induced STAT3 signaling; U3A cells, IL-6 STAT3-luciferase reporter, luminescence; host cell line lacks STAT1; inhibition, % at 5.5 µM; 0.89% of 190,000 active;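 active = inhibition above the mean inhibition across all screened compounds plus 3 SD, cut at about 44% in these data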
STAT1 inh = STAT1 signaling inhibition. NIH 3T3 STAT1-luciferase reporter, IFN-gamma, luminescence. AID 920. 0.35% of 200,000 active. inhibition, % at 5.5 µM;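 active = inhibition above a set limit, the mean inhibition across all tested compounds plus 3 SD, cut at about 34% in these data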
PPC-1+TRAIL kill = PPC-1 cancer cell killing with TRAIL present; PPC-1 cells + TRAIL, ATPLite viability luminescence; cell killing (% activity), % at 4 µM or 5 µM; 0.41% of 220,000 active; AID 1443;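 active = cell killing above 50% in the first pass at 4 µM, then a duplicate retest at 5 µM averaging 50% or more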
Each line names hits and unclear results; the compound was inactive in the other large screens.

COc1cccc(C(=O)Nc2nnc(-c3cccs3)s2)c1	STAT3 blocker 57.9
CC1OC(c2ccccc2)OC2COC(c3ccccc3)OC12 (centres undefined)	none (no result: HSF1 inhib, HSP90 refold inh, STAT3 blocker, STAT1 inh, PPC-1+TRAIL kill)
CSCCC(C(=O)NC1CCCC1)n1c(C2CCCC2)nc2ccccc21 (centres undefined)	none (no result: HSF1 inhib, HSP90 refold inh, STAT3 blocker, STAT1 inh, PPC-1+TRAIL kill)
O=C(CSc1nnc(NC(=O)c2ccccc2)s1)NCc1ccco1	C8 TRAIL sens 61.2 (no result: STAT3 blocker, STAT1 inh, PPC-1+TRAIL kill)
O=[N+]([O-])c1cc(S(=O)(=O)N2CCCCCC2)ccc1F	C8 TRAIL sens 75 (no result: HSF1 inhib)
COc1ccccc1C(=O)Nc1nc(-c2cccs2)c(NC(C)=O)s1	C8 TRAIL sens 50.8
Cc1nc2c(o1)C(=O)c1ccccc1C2=Nc1ccccc1	C8 TRAIL sens 95 (no result: HSF1 inhib, HSP90 refold inh, STAT3 blocker, STAT1 inh, PPC-1+TRAIL kill)
CC(=O)N1CCN(c2ccc(NC(=O)C(C)Oc3ccc(Cl)cc3Cl)cc2)CC1 (centres undefined)	none
Cc1ccc(-c2csc(NC(=O)c3ccc(S(=O)(=O)N4CCc5ccccc54)cc3)n2)cc1	HSF1 inhib -56.2
COc1cccc(C(=O)Nc2nc(-c3ccc(S(=O)(=O)N4CCOCC4)cc3)cs2)c1	STAT3 blocker 47.6, STAT1 inh 47.1
C#Cc1ccc([C@@H]2C=C(C(=O)O)O[C@H](OCc3ccc(CO)cc3)C2)cc1	HSP90 refold inh 16 (no result: STAT3 blocker)
CCCn1c(N)c(C(=O)CSc2nc3ccccc3c(=O)n2Cc2ccccc2)c(=O)[nH]c1=O	HSF1 inhib -84
Cc1cc(N2CCN(C(c3ccccc3)c3ccccc3)CC2)n2ncnc2n1	none
O=C(CSc1nnc(NC(=O)c2ccccc2)s1)NCC1CCCO1 (centres undefined)	C8 TRAIL sens 56.1 (no result: STAT3 blocker, STAT1 inh, PPC-1+TRAIL kill)
O=C(Nc1cccc(C(=O)N2CCCCC2)c1)C1CCCC1	none (no result: HSF1 inhib, HSP90 refold inh, STAT3 blocker, STAT1 inh, PPC-1+TRAIL kill)
Cc1ccc(C2N(c3ccccc3)C(=S)N3CCCN23)cc1 (centres undefined)	HSF1 inhib -82.4
CCOc1ccc(C(C)=O)cc1CSC(=N)N	none
CCN1CCN(c2ncnc3c2cnn3-c2ccc(Cl)cc2)CC1	none (no result: HSP90 refold inh, STAT3 blocker, STAT1 inh)
Fc1cccc(CSc2nc3ccncc3[nH]2)c1	C8 TRAIL sens 58
Cc1[nH]nc2nc(SCC(=O)NCCC3=CCCCC3)n(-c3ccc(Br)cc3)c(=N)c12	C8 TRAIL sens 79.6 (no result: STAT3 blocker, STAT1 inh, PPC-1+TRAIL kill)
COc1ccc(/C=C2\Oc3ccccc3C2=O)cc1	C8 TRAIL sens 72.0 (no result: HSF1 inhib, HSP90 refold inh, STAT3 blocker, STAT1 inh, PPC-1+TRAIL kill)
O=C(Cc1ccc(NC(=O)C2CCN(C(=O)C3CCCC3)CC2)cc1)Nc1ccc(C(=O)N2CCOCC2)cc1	none (no result: HSF1 inhib, HSP90 refold inh, STAT3 blocker, STAT1 inh, PPC-1+TRAIL kill)
Cc1csc(SCC(=O)Nc2cc(S(=O)(=O)N3CCCC3)ccc2Cl)n1	HSF1 inhib -54
O=c1[nH]c(SCc2ccccc2F)nc2ccccc12	none
O=C(NCCN1CCOCC1)C(=O)NCC1OCCN1S(=O)(=O)c1ccc(Cl)cc1 (centres undefined)	none (no result: HSF1 inhib, HSP90 refold inh, STAT3 blocker, STAT1 inh, PPC-1+TRAIL kill)
Cc1noc(-c2ccc(Cl)cc2)c1C(=O)O/N=C(\N)c1ccc(C(C)(C)C)cc1	C8 TRAIL sens 94.4 (no result: STAT3 blocker, STAT1 inh)
C/C=C/c1ccccc1OCc1ccc(C(=O)O)o1	none
COc1ccc(NC(=O)C(c2ccccc2)n2c(=O)c(-c3ccco3)nc3ccccc32)cc1 (centres undefined)	none (no result: HSF1 inhib, HSP90 refold inh, STAT3 blocker, STAT1 inh, PPC-1+TRAIL kill)
O=C(Nc1ccc(S(=O)(=O)NCC2CCCO2)cc1)c1cnccn1 (centres undefined)	none (no result: PPC-1+TRAIL kill)
CC(C)c1nnc(NC(=O)c2nc(S(=O)(=O)Cc3ccc(F)cc3)ncc2Cl)s1	C8 TRAIL sens 94.4, HSF1 inhib -84.1 (no result: STAT3 blocker, STAT1 inh, PPC-1+TRAIL kill)
CC(C)c1nnc(NC(=O)c2cc3ccccc3o2)s1	none (no result: STAT3 blocker, STAT1 inh, PPC-1+TRAIL kill)
CCN(CC)c1ncnc2c1ncn2[C@H]1CN(Cc2ccc3c(c2)OCO3)C[C@@H](CO)O1	none (no result: HSF1 inhib, HSP90 refold inh, STAT3 blocker, STAT1 inh, PPC-1+TRAIL kill)
c1ccc(-c2noc(-c3cccc4ccccc34)n2)nc1	C8 TRAIL sens 53
COc1cccc2cc(-c3cn4ccc(C)cc4n3)c(=O)oc12	none (no result: PPC-1+TRAIL kill)
Cc1cc(C(=O)COC(=O)C2=COCCO2)c(C)n1-c1ccccc1	C8 TRAIL sens 73 (no result: HSP90 refold inh, STAT3 blocker, STAT1 inh, PPC-1+TRAIL kill)
COc1ccc(C2NC(=S)NC3=C2CCCC3=C2SCCS2)cc1 (centres undefined)	HSF1 inhib -55.6
O=C1c2c(-c3ccc(Br)cc3)noc2CCN1Cc1cn(Cc2cccnc2)nn1	none (no result: HSF1 inhib, HSP90 refold inh, STAT3 blocker, STAT1 inh, PPC-1+TRAIL kill)
Cc1c(N=Nc2c(-c3ccc([N+](=O)[O-])cc3)[nH]n(C(N)=S)c2=O)cccc1[N+](=O)[O-]	STAT3 blocker 77.1 (no result: HSF1 inhib)

High-throughput results as filed in PubChem BioAssay.
